Results as given in PubChem BioAssay (NCATS).
Records with an inconclusive call do not appear. Where a call stands in place of a potency, no number is given. A number with no mark means an inactive call. The source made the active and inactive calls. Unless noted, the call rests on the fitted dose curve; in most records, active means well fitted curve in the direction sought with a large enough effect; inconclusive means small, poorly fitted or top-dose-only effect, or another doubt; inactive means no such curve, though single readings can be large; an effect the other way counts as inactive or inconclusive.

Target: Cellular tumor antigen p53 (Homo sapiens) (UniProt P04637)
Sequence (P04637 whole entry, looked up): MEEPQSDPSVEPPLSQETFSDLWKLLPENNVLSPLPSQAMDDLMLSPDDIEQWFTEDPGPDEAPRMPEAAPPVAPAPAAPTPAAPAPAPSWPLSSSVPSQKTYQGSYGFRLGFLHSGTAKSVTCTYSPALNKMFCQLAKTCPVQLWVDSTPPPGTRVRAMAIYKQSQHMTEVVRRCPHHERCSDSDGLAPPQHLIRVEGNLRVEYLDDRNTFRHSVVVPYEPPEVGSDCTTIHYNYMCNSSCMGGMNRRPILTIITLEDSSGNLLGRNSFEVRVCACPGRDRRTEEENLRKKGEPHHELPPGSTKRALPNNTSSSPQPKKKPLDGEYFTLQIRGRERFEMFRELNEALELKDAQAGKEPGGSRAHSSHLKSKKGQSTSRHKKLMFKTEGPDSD
Assay: Primary qHTS for small molecule compounds that upregulate eGFP-tagged delta133p53alpha (in C-terminal) cells. (AID 2060324); further: potency means the concentration at half of the fitted maximal effect
Settings: NCI-H358 delta133p53alpha-eGFP (C-terminal tag), GFP fluorescence imaging, 24 h; series mostly up to 57.5 µM
Method in brief: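 NCI-H358 cells with doxycycline-inducible D133p53a-eGFP (C-terminal tag), pre-induced 24 h with 100 ng/ml doxycycline, plated 800/well in doxycycline-free medium and treated 24 h at 37 °C with compound titrations. Cells were then fixed and Hoechst-stained, and GFP intensity was read by laser scanning cytometry.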

SMILES	Potency
CC[C@H]1CN2CCc3cc(OC)c(OC)cc3[C@@H]2C[C@@H]1C[C@H]1NCCc2cc(OC)c(OC)cc21	151 nM (active)
COC(=O)[C@H]1[C@H]2C[C@@H]3c4[nH]c5cc(OC)ccc5c4CCN3C[C@H]2C[C@@H](OC(=O)c2cc(OC)c(OC)c(OC)c2)[C@@H]1OC	26900 nM (active)
COCCOC(=O)C1=C(C)NC(C)=C(C(=O)OC(C)C)C1c1cccc([N+](=O)[O-])c1 (centres undefined)	inactive
NC(=O)NO	inactive
CCN(CC)CCOc1ccc(Nc2ncc3cc(-c4c(Cl)cccc4Cl)c(=O)n(C)c3n2)cc1	26900 nM (active)

Target: Aldehyde dehydrogenase, mitochondrial (Homo sapiens) (UniProt P05091)
Assay: qHTS for Inhibitors of the Aldehyde Dehydrogenase Family (ALDH2) Validation screens (AID 2061302; active means well fitted inhibition curve with a large enough effect; title and protocol of this record describe different tests)
Settings: ALDH inhibition qHTS; series mostly up to 42.6 µM

SMILES	Potency
CC[C@H]1CN2CCc3cc(OC)c(OC)cc3[C@@H]2C[C@@H]1C[C@H]1NCCc2cc(OC)c(OC)cc21	inactive
COC(=O)[C@H]1[C@H]2C[C@@H]3c4[nH]c5cc(OC)ccc5c4CCN3C[C@H]2C[C@@H](OC(=O)c2cc(OC)c(OC)c(OC)c2)[C@@H]1OC	inactive
COCCOC(=O)C1=C(C)NC(C)=C(C(=O)OC(C)C)C1c1cccc([N+](=O)[O-])c1 (centres undefined)	inactive
NC(=O)NO	inactive
CCN(CC)CCOc1ccc(Nc2ncc3cc(-c4c(Cl)cccc4Cl)c(=O)n(C)c3n2)cc1	inactive

Target: Retinaldehyde dehydrogenase 3 (Homo sapiens) (UniProt P47895)
Assay: qHTS for Inhibitors of the Aldehyde Dehydrogenase Family (ALDH1A3) Validation screen (AID 2061312); further: nearly all actives have a fitted effect of over 45% in size
Settings: ALDH1A3 enzyme inhibition qHTS validation, fluorescence; series mostly up to 84.7 µM

SMILES	Potency
CC[C@H]1CN2CCc3cc(OC)c(OC)cc3[C@@H]2C[C@@H]1C[C@H]1NCCc2cc(OC)c(OC)cc21	inactive
COC(=O)[C@H]1[C@H]2C[C@@H]3c4[nH]c5cc(OC)ccc5c4CCN3C[C@H]2C[C@@H](OC(=O)c2cc(OC)c(OC)c(OC)c2)[C@@H]1OC	inactive
COCCOC(=O)C1=C(C)NC(C)=C(C(=O)OC(C)C)C1c1cccc([N+](=O)[O-])c1 (centres undefined)	inactive
NC(=O)NO	inactive

Tested on: not listed separately
Assay: BET inhibitor-based combinations targeting novel dependencies in MECOM-rearranged (r) AML: SET-2 cell line (AID 2202231); further: nearly all actives have a fitted effect of over 35% in size; further: potency means the concentration at half of the fitted maximal effect
Settings: SET-2 AML cells viability, CellTiter-Glo luminescence, 48 h; viability: hits give low values, concentration not given here
Method in brief: (§1)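 Each compound was tested at eleven concentrations on cells seeded at 500/well. After two days' incubation, ATP-based luminescence reported viability; responses relative to DMSO and blank wells yielded AUC and cell-line-centred Z-AUC.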

SMILES	Potency	viability [%]
CC[C@H]1CN2CCc3cc(OC)c(OC)cc3[C@@H]2C[C@@H]1C[C@H]1NCCc2cc(OC)c(OC)cc21	372 nM (active)	–
NC(=O)NO	–	114
CCN(CC)CCOc1ccc(Nc2ncc3cc(-c4c(Cl)cccc4Cl)c(=O)n(C)c3n2)cc1	3720 nM (active)	–

Tested on: not listed separately
Assay: BET inhibitor-based combinations targeting novel dependencies in MECOM-rearranged (r) AML: MV-4-11 cell line (AID 2202233); further: nearly all actives have a fitted effect of over 45% in size; further: potency means the concentration at half of the fitted maximal effect
Settings: MV-4-11 AML viability, CellTiter-Glo luminescence, 48 h; series mostly up to 46 µM
Method in brief: (§2)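 First, 500 cells per well were seeded; next, drugs were pinned as 11-point doses; then plates sat 48 hr in the incubator; finally CellTiter-Glo was added and luminescence read, with AUC and Z-AUC computed.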

SMILES	Potency
CC[C@H]1CN2CCc3cc(OC)c(OC)cc3[C@@H]2C[C@@H]1C[C@H]1NCCc2cc(OC)c(OC)cc21	235 nM (active)
NC(=O)NO	inactive
CCN(CC)CCOc1ccc(Nc2ncc3cc(-c4c(Cl)cccc4Cl)c(=O)n(C)c3n2)cc1	590 nM (active)

Tested on: not listed separately
Assay: BET inhibitor-based combinations targeting novel dependencies in MECOM-rearranged (r) AML: HNT-34 cell line (AID 2202234); further: nearly all actives have a fitted effect of over 35% in size; further: potency means the concentration at half of the fitted maximal effect
Settings: HNT-34 AML viability, CellTiter-Glo luminescence, 48 h; series mostly up to 46 µM
Method in brief: as §2

SMILES	Potency
CC[C@H]1CN2CCc3cc(OC)c(OC)cc3[C@@H]2C[C@@H]1C[C@H]1NCCc2cc(OC)c(OC)cc21	332 nM (active)
NC(=O)NO	inactive
CCN(CC)CCOc1ccc(Nc2ncc3cc(-c4c(Cl)cccc4Cl)c(=O)n(C)c3n2)cc1	29.5 nM (active)

Tested on: not listed separately
Assay: BET inhibitor-based combinations targeting novel dependencies in MECOM-rearranged (r) AML: UCSD-AML1 cell line (AID 2202235); further: nearly all actives have a fitted effect of over 40% in size; further: potency means the concentration at half of the fitted maximal effect
Settings: UCSD-AML1 AML cells viability, CellTiter-Glo, 48 h; series mostly up to 46 µM
Method in brief: as §2

SMILES	Potency
CC[C@H]1CN2CCc3cc(OC)c(OC)cc3[C@@H]2C[C@@H]1C[C@H]1NCCc2cc(OC)c(OC)cc21	372 nM (active)
NC(=O)NO	inactive
CCN(CC)CCOc1ccc(Nc2ncc3cc(-c4c(Cl)cccc4Cl)c(=O)n(C)c3n2)cc1	2950 nM (active)

Tested on: not listed separately
Assay: BET inhibitor-based combinations targeting novel dependencies in MECOM-rearranged (r) AML: AML-194 cell line (AID 2202237; further: nearly all actives have a fitted effect of over 40% in size; further: potency means the concentration at half of the fitted maximal effect)
Settings: AML-194 (MECOM-r AML) viability, CellTiter-Glo, 48 h; series mostly up to 46 µM
Method in brief: as §1

SMILES	Potency
CC[C@H]1CN2CCc3cc(OC)c(OC)cc3[C@@H]2C[C@@H]1C[C@H]1NCCc2cc(OC)c(OC)cc21	372 nM (active)
NC(=O)NO	inactive
CCN(CC)CCOc1ccc(Nc2ncc3cc(-c4c(Cl)cccc4Cl)c(=O)n(C)c3n2)cc1	2950 nM (active)
